Source: PubChem BioAssay
Hits are enriched below; roughly 6% of the tested compounds scored in any of these assays.
D1 ag: Allosteric Agonists of the Human D1 Dopamine Receptor: qHTS; D(1A) dopamine receptor (Homo sapiens), P21728; HEK293 T-REx D1 cells, calcium flux, agonist mode; activation, % at 2 µM; actives 1% (n = 360,000); in the data active means activation above about 30%
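Agonism was scored from calcium flux recorded over 180 s (1 read/s) after pintool compound addition, following a 10-cycle baseline. Cells were inducible force-coupled HEK293 TREx D1, plated overnight at 30 C and loaded with no-wash calcium dye.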
D1 antag: Antagonist of Human D 1 Dopamine Receptor: qHTS; D(1A) dopamine receptor (Homo sapiens), P21728; HEK293 TREx D1 cells, calcium flux, dopamine EC80; stronger effect = lower value; activity change, negative = inhibition, % at 10 µM; actives 3.2% (n = 360,000); AID 504652, 2011; in the data active means activity change below about -30%
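Antagonism measured as reduced calcium response to an EC80 dopamine addition following 180 s compound pre-read; cells were inducible HEK293 Trex D1 plated overnight at 30 C, read kinetically at 1 cycle/sec.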
D3 ag: qHTS of D3 Dopamine Receptor Agonist: qHTS; AID 652048, 2013; D(3) dopamine receptor (Homo sapiens), P35462; D3R DiscoveRx beta-arrestin cells, luminescence, 90 min; max activation, %; actives 0.58% (n = 410,000); in the data active means max activation above about 30%
Target sequence (P35462 whole entry, looked up): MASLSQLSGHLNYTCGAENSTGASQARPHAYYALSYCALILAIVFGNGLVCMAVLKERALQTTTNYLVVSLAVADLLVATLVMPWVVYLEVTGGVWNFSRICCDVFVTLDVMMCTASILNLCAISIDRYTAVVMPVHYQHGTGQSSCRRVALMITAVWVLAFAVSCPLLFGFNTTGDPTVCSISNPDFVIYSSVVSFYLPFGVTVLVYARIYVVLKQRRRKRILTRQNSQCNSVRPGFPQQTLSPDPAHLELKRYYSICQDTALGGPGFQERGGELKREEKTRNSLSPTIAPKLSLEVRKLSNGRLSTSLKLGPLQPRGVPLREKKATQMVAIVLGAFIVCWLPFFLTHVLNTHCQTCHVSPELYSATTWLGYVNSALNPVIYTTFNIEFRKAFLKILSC
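Cells at 1500/well, incubated overnight, then treated with pinned compounds (dopamine as control) for 90 min at 37 degrees C. DiscoveRx reagent added for 30 - 60 minutes at room temperature; luminescence read.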
D1 potentiator: Potentiators of Human D1 Dopamine Receptor: qHTS; HEK293 TREx D1 cells, calcium flux, dopamine EC20 potentiation; actives 0.036% (n = 360,000); potentiation, % at 10 µM; D(1A) dopamine receptor (Homo sapiens), P21728; in the data active means potentiation above about 30%
DRD3 antagonist: qHTS of D3 Dopamine Receptor Antagonist: qHTS | D3R cells, DiscoveRx beta-arrestin luminescence, antagonist mode; stronger effect = lower value | max response, negative = inhibition, % | AID 652054, 2013 | D(3) dopamine receptor (Homo sapiens), P35462 | actives 2.5% (n = 360,000); in the data active means max response below about -50%
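Cells expressing the human receptor were seeded at 1500 cells/well, incubated overnight at 37 degrees C in 5% CO2, then exposed to library compounds with dopamine controls for 90 minutes at 37 degrees C before luminescent detection.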
Hits are given with their value; - = inactive; ? = inconclusive; . = no result shown; ! = not active in a repeat.

SMILES | D1 ag | D1 antag | D3 ag | D1 potentiator | DRD3 antagonist
COc1ccc(NC(=O)C(NC(C)=O)C(=O)NCc2ccccc2)cc1 (centres undefined) | - | - | - | - | -
Cc1ccc(/C=C/c2onc(C)c2S(=O)(=O)N2CCC(C(=O)N3CC(C)Oc4ccccc43)CC2)cc1 (centres undefined) | - | - | - | - | .
CCCCCCCCCCCCCCCCCCOCC(COP(=O)([O-])OCC[N+](C)(C)C)OC (centres undefined) | . | . | - | . | .
O=C(CSc1nc(=O)[nH]c2c1CCCC2)NCc1ccc(Cl)cc1 | - | . | - | - | .
COc1ccc(NC(=O)C(CC(=O)O)Cc2ccccc2)cc1 (centres undefined) | - | - | - | - | -
O=C(COc1ccccc1)NCC(c1ccco1)N1CCN(c2ccc(F)cc2)CC1 (centres undefined) | - | -64 | - | - | -
CCCCN(CC)CCNC(=O)c1cc2c(-c3ccccc3F)nn(C)c2s1 | - | - | - | - | -61
COc1ccccc1NC(=O)c1c(-c2ccc(C)cc2)nnc2ccccc12 | - | - | - | - | .
CC(=O)c1c(C)[nH]c(C(=O)Nc2cccc(S(=O)(=O)N(C)c3ccccc3)c2)c1C | - | -44.4 | - | - | -
CCCCn1c(=N)n(CC(=O)c2ccc(Br)s2)c2ccccc21 | 44 | - | - | - | -
S=C(NN=C1C2CC3CC(C2)CC1C3)Nc1ccccc1 | - | - | - | - | -66
Cc1cccc(NC(=O)c2cnc3sc(N4CCCC4)nn3c2=O)c1C | - | - | - | - | .
CCCOC(=O)C1[C@H]2C(=O)N(Cc3ccco3)C[C@]23C=C[C@H]1O3 (some centres undefined) | - | -61.5 | - | - | -
CN(CCC(=O)Nc1ccc(Cl)cc1)Cc1ccccc1 | - | - | - | - | -97
COc1ccc(NC(=O)c2cc3c(=O)n(Cc4ccco4)ccc3nc2C)c(OC)c1 | - | - | - | - | .
CCOC(=O)Cn1cnc2c(cnn2-c2ccccc2)c1=O | - | - | - | - | -
COc1ccccc1C(=O)Nc1ccc(C(=O)OCc2cc(=O)n3c4c(sc3n2)CCCC4)cc1 | - | - | - | - | .
Cc1ccc(NC(=O)CCN2C(=O)NC3(CCCC3)C2=O)cc1S(=O)(=O)N1CCOCC1 | - | -92 | - | - | ?
O=c1oc2ccccc2cc1-c1ccc(O)cc1O | - | -31.5 | - | - | -
COc1ccc(NC(=O)C2CCCN(C(=O)Nc3ccc(OC)cc3)C2)cc1 (centres undefined) | - | - | - | - | -
O=C(CCC(=O)N1CCN(c2cccc(Cl)c2)CC1)N1CCN(c2ccccc2)CC1 | - | - | - | - | -
CCCn1c(=O)c2sccc2n2c(CCCC(=O)N3CCN(c4cccc(C)c4C)CC3)nnc12 | - | - | - | - | .
COc1ccc(CCNC(=O)c2c[nH]n3c(=O)c(Cc4ccccc4Cl)c(C)nc23)cc1OC | - | - | - | - | .
C=CCOC(=O)/C(=C\c1ccc(OC)cc1)NC(=O)c1ccco1 | - | - | - | - | -50.8
CCOC(=O)N1CCN(C(=O)CSCC(=O)Nc2nc(-c3ccc(-c4ccccc4)cc3)cs2)CC1 | - | - | 56 | - | -
SMILES | D1 ag | D1 antag | D3 ag | D1 potentiator | DRD3 antagonist
CC1CCN(C(c2ccc(F)cc2)c2sc3nc(-c4ccco4)nn3c2O)CC1 (centres undefined) | - | . | - | - | .
Nc1c(C(=O)Nc2ccc(OC(F)(F)F)cc2)nnn1Cc1ccccc1 | - | - | - | - | .
CCOc1ccccc1C(=O)N1CCCCC1CCN1CCOCC1 (centres undefined) | - | - | - | - | .
Cc1c(C(=O)NCc2cccc(C(F)(F)F)c2)sc(=O)n1Cc1cccc(F)c1 | . | . | - | . | -51.5
Cc1ccc(S(=O)(=O)NNc2nc3ccccc3nc2C(F)(F)F)cc1 | - | - | - | - | -54
CCCCOc1ccc(OCCCN2CCOCC2)cc1 | - | - | 87! | - | -
COc1cccc(-c2nnc(SCC(=O)N3CCCc4ccccc43)o2)c1 | - | - | - | - | -52
COC(=O)c1c(Oc2ccc(C(C)=O)cc2)nnc(-c2ccccc2)c1-c1ccccc1 | - | - | - | - | .
CCN(CC)CCCNC(=O)Cn1ncn2cccc2c1=O | - | - | - | - | -73
